Screens deposited in PubChem by several laboratories.
Compounds with a hit are over-represented: about 12% of the library has one in this group of screens.
ROMK primary – modulators of human ROMK potassium channel; 2% of 130,000 active; AID 1918; Tet-inducible ROMK, thallium flux fluorescence; actives lie on both sides; B-score at 10 µM; P48048;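 active = signal ratio slope over the read window, or its plate-corrected B-score, at least 3 SD from the plate mean, either direction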;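 also: B-score of the F/F0 ratio slope over 7 to 12 s after thallium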
Target sequence (P48048 whole entry, looked up): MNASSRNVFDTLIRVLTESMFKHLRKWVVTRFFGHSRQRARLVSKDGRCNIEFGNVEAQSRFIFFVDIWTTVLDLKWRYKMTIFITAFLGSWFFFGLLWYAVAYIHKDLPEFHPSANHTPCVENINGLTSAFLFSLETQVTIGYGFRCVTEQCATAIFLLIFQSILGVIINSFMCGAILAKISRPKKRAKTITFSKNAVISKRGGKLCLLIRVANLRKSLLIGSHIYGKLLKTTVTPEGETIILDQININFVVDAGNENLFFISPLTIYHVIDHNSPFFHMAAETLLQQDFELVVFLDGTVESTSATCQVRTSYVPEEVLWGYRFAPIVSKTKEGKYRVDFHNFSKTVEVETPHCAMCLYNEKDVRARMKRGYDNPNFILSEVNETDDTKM
INS promoter inh – TRM-6 insulin promoter activity inhibition; TRM-6 cells (human fetal islet line), insulin promoter-eGFP reporter, imaging; reporter expression induced with tamoxifen; inhibition, % at 2 µM; 0.9% of 130,000 active;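 active = inhibition above the mean plus 3 SD, with well images judged a real hit on visual review, cut at about 60% in these data, passing the limit was not always enough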
L major viab – reduces viability of Leishmania major promastigotes. resazurin fluorescence viability. inhibition, % at 10 µM. 9% of 200,000 active; in the data active = inhibition above about 50%;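 also: promastigotes grown with compound for 44 hours at 28 °C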
WT yeast gro inh – growth inhibition of WT yeast, mitochondrial fusion screen. mitochondrial fusion phenotypic screen, WT strain. inhibition, % at 10 µM. 2.1% of 190,000 active. AID 1362; in the data active = inhibition above about 58%; tested in S. cerevisiae
Insulin prom up – MIN6 insulin promoter up-regulation. MIN6 insulin promoter-GFP reporter, high-content imaging; active compounds read high. z-score at 5 µM. 0.3% of 190,000 active. AID 1625;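 active = z-score above 3 at 5 µM with at least 500 cells counted in the well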
Cl transport mod – modulators of human KCC2 chloride dependent transport; Q9H2X9; KCC2 cells, thallium flux FluoZin-2 fluorescence; B-score of Tl+ flux slope (higher = more flux/activation; lower = inhibition) at 10 µM; 2.2% of 190,000 active;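 active = thallium flux slope and its plate-corrected score both differing from the plate sample mean at a set confidence after two filtering rounds, in either direction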;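 also: slope of fluorescence scaled to starting intensity during 10 to 20 s after thallium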
Active calls of the source: *; . = not tested or not shown.

SMILES	ROMK primary	INS promoter inh	L major viab	WT yeast gro inh	Insulin prom up	Cl transport mod
CCCc1[nH]nc2c1C(c1ccccc1OCC)C(C#N)=C(N)O2 (stereo not drawn)	-0.84	.	54*	1	-0.19	-1.1
CCOc1ccc(Nc2nc(N)nc(CN3CCN(c4ccccc4F)CC3)n2)cc1	-0.5	.	52*	21	-0.31	0.41
CC1CCCN(CCCNC(=O)c2cc3c(Cl)nc4ccccc4c3s2)C1 (stereo not drawn)	-0.16	.	100*	13	-1.2	0.66
CCOC(=O)CNC(=O)CSc1nc(N(C)C)nc(N2CCOCC2)n1	.	31	-3	-5	.	-0.15
C=CCn1c(SCc2c(F)cccc2Cl)nnc1-c1ccco1	-2.3	-18	3	-10	-1.4	-1.9
O=C(Nc1ccc(Cl)c([N+](=O)[O-])c1)C(NCCCO)c1ccccc1 (stereo not drawn)	-0.49	4	-3	-7	-0.16	0.056
CCOc1cc(S(=O)(=O)N2CCN(CC)CC2)ccc1Cl	-0.37	19	90*	3	.	0.23
COc1ccc(CCn2c(C(C)C)nc3c(c(=O)c4ccccc4n3C)c2=O)cc1	.	-66	35	-7	-0.38	-4.3*
O=C(O)C/C(=C\c1ccc(N2CCOCC2)c([N+](=O)[O-])c1)c1nc2ccccc2s1	.	.	.	.	-0.47	.
CCn1c(SCc2nc3cc(OC)c(OC)cc3c(=O)[nH]2)nc2ccccc21	-1.6	.	-1	-15	-0.57	-0.35
C=CCN1C(=Nc2cccnc2)SCC1(O)c1ccc(C)cc1 (stereo not drawn)	.	-31	61*	21	-1.4	0.016
CC(C)(C)NC(=O)C(=O)N/N=C/c1ccc(Br)cc1	-0.62	.	6	2	0.85	.
O=C(C1=C[C@@H](c2coc3ccccc3c2=O)C[C@@H](OCc2ccc(CO)cc2)O1)N1CCN(Cc2ccccc2)CC1	.	.	32	12	.	-3.3*
Cc1ccc(Nc2ccc([N+](=O)[O-])nc2[N+](=O)[O-])cc1	.	5	70*	7	-0.09	0.6
CCOC(=O)c1c(NC(=O)CSc2nncs2)sc(C)c1-c1ccccc1	-0.59	-8	75*	20	-1.1	-0.4
O=C(NC(=S)N1CCN(c2ccc(Cl)cc2[N+](=O)[O-])CC1)c1cccs1	.	.	75*	72	0.06	71*
Clc1cccc(Nc2ncnc3ccc(Br)cc23)c1	.	13	40	73*	-0.54	.
CCOC(=O)c1c(NC(=S)NCCc2ccccc2)sc2c1CC(C(C)C)OC2 (stereo not drawn)	.	.	-2	3	0.33	8.9*
CC(/C=N/n1c(-c2cc(C)[nH]n2)n[nH]c1=S)=C\c1ccco1	.	.	.	.	0.43	-0.68
COC(=O)/C=C1/N/C(=N\c2nc(C)cc(C)n2)N(c2ccc(Cl)cc2)C1=O	.	12	50*	1	-0.09	0.92
O=C(COc1ccccc1)Nc1ccc(S(=O)(=O)Nc2ncccn2)cc1	0.84	.	-6	-3	1.9	0.45
CN1CCN(C(=O)CN(c2cccc(Br)c2)S(=O)(=O)c2ccccc2)CC1	0.2	.	26	-3	-0.29	-1.3
CC(=O)N1c2ccccc2N(Cc2ccc(C)cc2C)C(=O)C1(C)C	.	.	94*	1	0.22	-0.047
Clc1ccc(SCCCCn2ccnc2)cc1	-0.9	50	100*	34	.	-0.34
Cc1cccc(N(CC(=O)N/N=C/c2cc([N+](=O)[O-])ccc2Cl)S(C)(=O)=O)c1C	.	-16	86*	-22	-0.86	0.53
CC(=O)SCC(Cc1ccccc1)C(=O)NCC(=O)OCc1ccccc1 (stereo not drawn)	.	.	.	14	1.1	-4.2*
COc1ccc(/C=C/C(=O)NCCN2CCOCC2)cc1OC	0.2	-33	-3	-3	0.53	0.054
CC1CCCCC1NC(=O)NC(=O)CCl (stereo not drawn)	0.21	35	98*	-11	-0.79	-0.085
